TRb-SRC2 inh = TRbeta-SRC2 interaction inhibition; TRbeta-SRC2 peptide binding, fluorescence polarization; receptor liganded with 1 µM T3; Potency, µM (highest dose often 106 µM), inactives show top-dose activity change, negative = inhibition, most hits filed as inhibitors; 280,000 compounds, 0.065% hits; AID 1469;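 further: plate controls were bound peptide for no effect and peptide without receptor for full effect; nearly all actives have a fitted effect of over 50% in size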
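TRb LBD 0.6 uM + Texas Red SRC2 peptide 20 nM, 1 uM T3, Tris buffer w/ 5% DMSO; compound pinned, 5 h RT; FP read ex 555/em 632; normalized to unbound and bound controls.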
Tau fibril FP = tau fibrillization inhibition (FP) | P10636 | K18 P301L tau heparin fibrillization, Alexa594 FP, 6 h | Potency, µM (series often up to 57.7 µM), inactives show top-dose activity, negative = inhibition, hits mostly inhibitors | 280,000 compounds, 0.39% hits | AID 1468; further: nearly all actives have a fitted effect of over 55% in size
Target sequence (P10636 561-689 P618L limits assumed): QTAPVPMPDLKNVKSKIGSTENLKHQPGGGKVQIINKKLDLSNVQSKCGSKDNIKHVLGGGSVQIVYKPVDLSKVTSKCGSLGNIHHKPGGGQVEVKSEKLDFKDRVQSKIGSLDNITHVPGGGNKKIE
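Compound effects on tau fibrillization are measured by Alexa 594 fluorescence polarization (ex 555, em 632 nm). K18 P301L tau is used at 15 uM with 0.24 uM labeled tracer, and 20 uM heparin induces aggregation over 6 hr at 37 C.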
Tau fluor counter = counter-screen for tau fibril formation inhibitors. tau K18 P301L Alexa594 fluorescence, heparin fibrillization. Potency, µM (top dose mostly 57.7 µM), for the others: top-dose activity change, negative = decrease. 280,000 compounds, 0.93% hits. AID 1463; further: nearly all actives have a fitted effect of over 55% in size
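Human tau K18 P301L (15 uM unlabeled, 0.24 uM Alexa 594-labeled) in 100 mM sodium acetate pH 7 with 20 uM heparin, 6 hr at 37 C. ThT 30 uM added, 1 hr ambient; Alexa 594 FP and total fluorescence read at 555/632 nm.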
TexasRed fluor = counter-screen for TRb-SRC2 inhibitors: fluorescence interference. 280,000 compounds, 0.29% hits. TRb/SRC2 Texas Red total fluorescence interference. Potency, µM (doses to about 106 µM), inactives show top-dose fluorescence change, negative = quenching. AID 1479; active means well fitted curve in either direction with a large enough effect; inconclusive means small, poorly fitted or top-dose-only effect
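Flags fluorescent or light-absorbing compounds by total fluorescence, S + 2P, at 555 nm excitation and 632 nm emission. Mixture: 20 nM Texas Red SRC2 peptide, 0.6 uM human TRb LBD, 1 uM T3, 5% DMSO; compound exposure 5 h at ambient temperature.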
Tau ThT inhib = inhibitors of human tau fibril formation, thioflavin T binding; Potency, µM (series often up to 57.4 µM), for the others: top-dose activity, negative = inhibition, most hits filed as inhibitors; recombinant tau K18 P301L, heparin-induced fibrillization, ThT fluorescence; 270,000 compounds, 2.1% hits; P10636; AID 1460; further: nearly all actives have a fitted effect of over 55% in size
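Using a mix of unlabeled (15 uM) and Alexa 594-labeled (0.24 uM) tau K18 P301L, heparin-triggered fibrillization over 6 hr at 37 C was scored by ThT fluorescence.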
* = called active by the depositor; ? = inconclusive; · = not tested or not shown; [ ] = another dose, or the depositor's remark. Sampled rows, rich in hits. Any-hit rate of the full collection: about 3.1%. Unless noted, the call rests on the fitted dose curve; in most records, active means well fitted curve in the direction sought with a large enough effect; inconclusive means small, poorly fitted or top-dose-only effect, or another doubt; inactive means no such curve, though single readings can be large; an effect the other way counts as inactive or inconclusive. Unless noted, on the % scale 0 is the no-effect control and ±100 the full control effect; potency means the concentration at half of the fitted maximal effect.

SMILES	TRb-SRC2 inh	Tau fibril FP	Tau fluor counter	TexasRed fluor	Tau ThT inhib
Cc1ccc2onc(CC(=O)N(C)c3ccccc3)c2c1	4%	13%	-13%	-10%	?
COc1ccc2[nH]cc(CCNc3nc(-c4ccoc4)nc4ccccc34)c2c1	7%	?	32µM*[quencher]	-2%	?
Cc1c(Cc2ccccc2)sc(/N=C/c2ccc3ccccc3c2)c1C(N)=O	5%	3%	-19%	-1%	-16%
Cc1cc(OCC(=O)N(Cc2ccc(N(C)C)cc2)CC2CCCO2)ccc1Cl (stereo unspecified)	4%	8%	-21%	0%	-17%
O=C1NN(c2ccccc2)C(=O)/C1=C\c1cccc(OC(=O)c2cccs2)c1	-1%	?	-25%	-7%	16µM*
Cc1ccc(C)c(CSc2cn(CCNC(=O)c3cccs3)c3ccccc23)c1	4%	-12%	8.9µM*[quencher]	1%	?
COc1ccc(OC)c(NC(=O)c2c(NCc3ccc(OC)c(OC)c3)sc3c2CCC3)c1	4%	-2%	?	2%	?
CCCCCCC(O)CCCCCCCCCCC(=O)O (stereo unspecified)	4%[201 µM]	·	·	-1%[201 µM]	·
CN(c1cccc(NC(=O)Nc2cccc(Cl)c2)c1)S(C)(=O)=O	5%	?	?	-1%	-6%
CC1CC1C(=O)OCC(=O)Nc1ccc(N=Nc2ccccc2)cc1 (stereo unspecified)	-2%	?	?	8%	7.9µM*
O=[N+]([O-])c1ccc(S(=O)(=O)Nc2ccc(-c3csc(-c4ccccc4)n3)cc2)cc1	11%	-7%	8.9µM*[quencher]	0%	?
CCN1CCN(c2ccc(NC(=O)c3ccc([N+](=O)[O-])o3)cc2Cl)CC1	-4%	2%	-18%	-5%	?
CCCCCCC(=O)Nc1nc(C)c(-c2csc(Nc3ccccc3OC)n2)s1	-9%	16%	14µM*[quencher]	2%	?
O=C(COC(=O)c1ccc(O)cc1)Nc1cccc(S(=O)(=O)NC2=NCCCCC2)c1	3%	-11%	-18%	3%	-9%
CCOc1ccc2[nH]c(=O)c(CN(Cc3nnnn3Cc3ccco3)C3CCCCC3)cc2c1	14%	?	-28%	?	22µM*
CCN(CC)C(=O)c1ccc(Nc2nnc(-c3ccc(C)c(S(=O)(=O)NC)c3)c3ccccc23)cc1	-1%	-10%	-13%	-23%	2%
O=C1N/C(=N\N=C\c2ccco2)SC1Cc1ccccc1[N+](=O)[O-] (stereo unspecified)	6%	?	?	0%	7.1µM*
CCc1nn(CCCC(=O)N2CCN(c3cc(Cl)ccc3C)CC2)c(=O)c2cc3occc3n12	5%	5%	-9%	-2%	?
CCOc1ccccc1NC(=O)CSc1cn(CC(=O)N2CCCCCC2)c2ccccc12	-1%	-8%	-8%	-1%	-18%
N#CC(c1ccc(Cl)cc1)N1CCOCC1 (stereo unspecified)	3%	-1%	0%	-2%	-5%
CCc1ccc(-n2nc(C)c3c(C)cc(=O)n(CC(=O)Nc4ccc(OC)c(OC)c4)c32)cc1	-5%	-5%	-7%	1%	-5%
COc1ccc(Cc2nnc(N=Nc3c(O)[nH]c4ccc(Br)cc34)[nH]c2=O)cc1	2%	1%	-27%	-2%	16µM*
CCCN(Cc1cc2cc(C)ccc2[nH]c1=O)C(=O)c1cccc(Cl)c1	3%	-6%	-11%	5%	-9%
Cc1ccc(Sc2cc(NCCCO)c([N+](=O)[O-])c3nonc23)cc1	2%	-16%	-31%	-3%	·
Cc1cc(C)cc(NS(=O)(=O)c2ccc3[nH]cc(C(=O)NCCc4ccccc4)c(=O)c3c2)c1	5%	?	?	0%	2%
CCC(C)C(NC(=O)OC(C)(C)C)C(=O)NC1COC2CC(n3ccc(=O)[nH]c3=O)OC12 (stereo unspecified)	-3%	·	·	0%	·
CN(CC(=O)Nc1cccc(C(F)(F)F)c1)S(=O)(=O)c1ccc2[nH]c3c(c2c1)CCCC3	3%	?	25µM*[quencher]	2%	-8%
Cc1cc(=O)[nH]c2c(N=Nc3ccc(O)cc3)c(N)nn12	8%[53 µM]	10%	-26%	-20%[53 µM]	8.9µM*

Assay outcomes deposited in PubChem by National Center for Advancing Translational Sciences (NCATS).
